# Laboratory results taken from PubChem BioAssay (NCATS).
# Results filed as inconclusive are left out. Active and inactive are the calls of the source. Unless noted, calls follow the shape of the dose curve; as a rule, active = well fitted curve in the direction sought with a large enough effect; inconclusive = small, poorly fitted or top-dose-only effect, or another doubt; inactive = no such curve, though single readings can be large; an effect the other way counts as inactive or inconclusive.
# Columns and labels:
# [1] = qHTS to identify inhibitors of the type 1 interferon - major histocompatibility complex class I in skeletal muscle: primary screen against the NCATS LOPAC collection (AID 1347405)
# Summary of the method: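 IFN-beta-stimulated (4 ng/ml) HLA-B HiBiT knock-in myoblasts, compound-treated 24 hrs up to 46 uM final; signal via LgBiT complementation and furimazine luminescence.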
# [2] = qHTS for inhibitors of adenylyl cyclases using a fission yeast platform: a pilot screen against the NCATS LOPAC library (AID 1347410)
# Summary of the method: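 Growth medium went into the plates first, then compounds were pinned (final up to 57 µM), then CHP2027 yeast were added. Plates were incubated overnight (18 h) at 30C in the dark, and GFP was measured by laser scanning cytometry.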
# [3] = qHTS for activators of dead-cell proteases activity screened against the NCATS CANVASS Library (AID 1347392)
# Summary of the method: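 HepG2, 2000 cells/well, 18 h attach; cpd 11-pt, 5 h 37C 5% CO2; CytoTox-Glo (AAF-aminoluciferin) 15 min RT; luminescence read.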
# [4] = qHTS for inhibitors of ER calcium dysfunction: SERCaMP assay screened against the NCATS CANVASS Library (AID 1347393); conditions: SH-SY5Y GLuc-SERCaMP secretion, thapsigargin, luminescence
# Summary of the method: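 SH-SY5Y GLuc-SERCaMP, 1000 cells/well, 4 h attach; cpd 16 h, 37C/5% CO2; thapsigargin (added as 6x 600 nM) 4 h; coelenterazine; luminescence. Reduced reporter release = ER Ca stabilization.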
# [5] = Vero-766 cells viability qHTS against the NCATS CANVASS Library: Counterscreen for Zika virus inhibition assay (AID 1347394)
# Excerpt: Natural products and their derivatives continue to be wellsprings of nascent therapeutic potential. However, many laboratories have limited resources for biological evaluation, leaving their previously isolated or synthesized compounds largely or completely untested. To address this issue, the Canvass library of natural products was assembled (https://tripod.nih.gov/canvass), in collaboration with academic and industry researchers, for quantitative high-throughput screening (qHTS) across a diverse set of cell-based and biochemical assays. The pure (>85% purity by liquid chromatography/mass spectrometry [LC/MS]) Canvass library of 346 natural products were submitted by 45 academic laboratories and companies around the world. […] The library was formatted into 1536-well plates and evaluated in 50 qHTS (in an 11-pnt concentration series) bioassays with broad scope of disease-relevant mechanisms. The resulting data set from 50 different assays was then systematically analyzed to identify overall trends and specific natural products with interesting biological activities. […] A decrease in the luminescence signal is caused by cytotoxic compounds. […]
# Zika-counterscreen assay protocol: 1. […] Luminescence signal was obtained via the ViewLux plate reader (Perkin Elmer) using the clear emission filter and 1x binning, 2 seconds exposure settings.
# [6] = qHTS for inhibitors of Wild type Zika virus screened against the NCATS CANVASS Library (AID 1347396)
# Summary of the method: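 Protection against wild-type Zika cytopathic effect is measured in African green monkey Vero 766 cells exposed to an 11-point compound series. Surviving cells are quantified by CellTiter Glo luminescence after 72 h.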
# [7] = Viability qHTS for inhibitors of the SERCaMP assay screened against the NCATS CANVASS Library (AID 1347400)
# Summary of the method: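 Measures loss of viability in SERCaMP reporter SH-SY5Y cells treated for 48 h with compounds; luminescent ATP detection by CellTiter-Glo.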
# [8] = qHTS for inhibitors of Rabies Virus screened against the NCATS CANVASS Library (AID 1347402; calls by dose curve)
# [9] = Redox Reaction Profiling qHTS: Assay Interference Panel against the NCATS CANVASS Library (AID 1347401)
# Excerpt: Natural products and their derivatives continue to be wellsprings of nascent therapeutic potential. However, many laboratories have limited resources for biological evaluation, leaving their previously isolated or synthesized compounds largely or completely untested. To address this issue, the Canvass library of natural products was assembled (https://tripod.nih.gov/canvass), in collaboration with academic and industry researchers, for quantitative high-throughput screening (qHTS) across a diverse set of cell-based and biochemical assays. […] The library was formatted into 1536-well plates and evaluated in 50 qHTS (in an 11-pnt concentration series) bioassays with broad scope of disease-relevant mechanisms. The resulting data set from 50 different assays was then systematically analyzed to identify overall trends and specific natural products with interesting biological activities. […]
# Redox Profiling assay protocol: 1. […] An initial fluorescence readout was obtained using the ViewLux plate reader (PerkinElmer) using a 525 nm excitation and a 598 nm emission filters. […] After incubation, the final fluorescence readout was obtained using the ViewLux plate reader (PerkinElmer) using a 525 nm excitation and a 598 nm emission filters.
smiles,measurement,setting,value
CNc1ccc2oc(C[C@H]3O[C@@]4(CC[C@H]3C)O[C@H]([C@H](C)C(=O)c3ccc[nH]3)[C@H](C)C[C@H]4C)nc2c1C(=O)O,Potency,[1],3.98 µM (active)
same,outcome,[2],inactive
Clc1ccc(N2CC3CCC(C2)N3)nn1,Potency,[1],inactive
same,outcome,[2],inactive
c1ccc2c(c1)[I+]c1ccccc1-2,Potency,[1],8.91 µM (active)
CN1CC[C@@]2(C)c3cc(O)ccc3N(C)C12 (some centres undefined),Potency,[1],inactive
same,outcome,[2],inactive
O=C1C[C@@H]2OCC=C3CN4CC[C@]56c7ccccc7N1[C@H]5[C@H]2[C@H]3C[C@H]46,outcome,[3],inactive
same,Potency,[4],59.6 µM (active)
same,outcome,[5],inactive
same,outcome,[6],inactive
same,outcome,[7],inactive
same,outcome,[8],inactive
NCCCP(=O)(O)O,Potency,[1],inactive
same,outcome,[2],inactive
COc1ccc(OC)c(C(O)C(C)N)c1 (centres undefined),Potency,[1],inactive
same,outcome,[2],inactive
CC(N)Cc1c[nH]c2ccc(OCc3cccs3)cc12 (centres undefined),Potency,[1],inactive
same,outcome,[2],inactive
[Cl-].[Cl][Pt].[NH2-].[NH2-].c1ccncc1,Potency,[1],inactive
same,outcome,[2],inactive
Cc1o[nH]c(=O)c1CC(N)C(=O)O (centres undefined),Potency,[1],inactive
same,outcome,[2],inactive
COc1ccc2[nH]cc(CCN)c2c1,outcome,[3],inactive
same,outcome,[5],inactive
same,outcome,[6],inactive
same,outcome,[9],inactive
same,outcome,[8],inactive
same,Potency,[1],inactive
same,outcome,[2],inactive
CC(=O)OCC1=C(C(=O)O)N2C(=O)[C@@H](NC(=O)CCC[C@@H](N)C(=O)O)[C@H]2SC1,Potency,[1],inactive
same,outcome,[2],inactive
c1ccc2cc(CC3=NCCN3)ccc2c1,Potency,[1],inactive
same,outcome,[2],inactive
C[C@H]1C2Cc3ccc(O)cc3[C@@]1(C)CCN2CC1CC1,Potency,[1],inactive
same,outcome,[2],inactive
O=C1C=CC(=O)C=C1,Potency,[1],inactive
same,outcome,[2],inactive
CCCN(CCC)[C@H]1CCc2c(F)ccc(O)c2C1,Potency,[1],inactive
same,outcome,[2],inactive
NCC(O)c1cc(O)c(O)cc1F (centres undefined),Potency,[1],inactive
same,outcome,[2],inactive
C[N+]1(C)CCN(c2ccccc2)CC1,Potency,[1],inactive
same,outcome,[2],inactive
COc1ccc2c(c1)C13CCCCC1C(C2)N(C)CC3 (centres undefined),Potency,[1],inactive
same,outcome,[2],inactive
COC(=O)N1CCN(C(=O)Cc2ccc(Cl)c(Cl)c2)C(CN2CCCC2)C1 (centres undefined),Potency,[1],inactive
same,outcome,[2],inactive
O=[N+]([O-])/C=C/c1ccc2c(c1)OCO2,Potency,[1],7.08 µM (active)
same,outcome,[2],inactive
CCS(=O)(=O)Nc1cccc(C(=C2CCCCC2)c2cnc[nH]2)c1,Potency,[1],inactive
same,outcome,[2],inactive
Clc1cc(I)cc(Cl)c1NC1=NCCN1,Potency,[1],inactive
same,outcome,[2],inactive
CCNC(=O)[C@H]1O[C@@H](n2cnc3c(N)ncnc32)[C@H](O)[C@@H]1O,Potency,[1],inactive
same,outcome,[2],inactive
C[C@H](Cc1ccc2c(c1)OC(C(=O)O)(C(=O)O)O2)NC[C@H](O)c1cccc(Cl)c1,Potency,[1],inactive
same,outcome,[2],inactive
CN1C2CCC1CC(OC(c1ccccc1)c1ccccc1N)C2 (centres undefined),Potency,[1],inactive
same,outcome,[2],inactive
COc1ccc2[nH]c3c(c2c1)CCNC3,Potency,[1],inactive
same,outcome,[2],inactive
CCn1cnc2c(Nc3cccc(Cl)c3)nc(N[C@@H]3CCCC[C@@H]3N)nc21,Potency,[1],2.51 µM (active)
same,outcome,[2],inactive
CC(C)NP(=O)(NC(C)C)OP(=O)(NC(C)C)NC(C)C,Potency,[1],inactive
same,outcome,[2],inactive
N[C@@H](Cn1oc(=O)[nH]c1=O)C(=O)O,Potency,[1],inactive
same,outcome,[2],inactive
C=CCN1C[C@@H](C)N([C@H](c2ccc(C(=O)N(CC)CC)cc2)c2cccc(OC)c2)C[C@@H]1C,Potency,[1],inactive
same,outcome,[2],inactive
CN1CCc2cccc(Cl)c2CC1,Potency,[1],inactive
same,outcome,[2],inactive
CCCN1CCC[C@@H](c2cccc(O)c2)C1,Potency,[1],inactive
same,outcome,[2],inactive
Cc1sc2ccccc2c1CC1=NCCN1,Potency,[1],inactive
same,outcome,[2],inactive
C[N+]1(C)CCOC(O)(c2ccc(-c3ccc(C4(O)C[N+](C)(C)CCO4)cc3)cc2)C1 (centres undefined),Potency,[1],inactive
same,outcome,[2],inactive
C[C@H](N)CN1CCc2ccc(Br)cc21,Potency,[1],inactive
same,outcome,[2],inactive
N[C@@]1(C(=O)O)CC[C@@H](C(=O)O)C1,Potency,[1],inactive
same,outcome,[2],inactive
CCCN(CCC)[C@@H]1CCc2cccc(O)c2C1,Potency,[1],inactive
same,outcome,[2],inactive
